Assay [1] is described as follows: Her2 expression decrease, cell viability multiplex – SKBR3 breast tumor cells, AlphaScreen, ATP viability, primary screen (AID 461;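 active = Her2 level under about 52% in both replicate screens, with viability over 70% of control, limit read from the data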;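 as to Her2 level: lower value means less Her2 protein in the cells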;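 as to viability: percent of carrier control wells set as 100% viability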). Particulars: SKBR3 Her2 protein level, 18-24 h, measured here: SKBR3 viability, ATP luminescence, at 10 µM.
Assay [2] has as its target Receptor tyrosine-protein kinase erbB-2 (Homo sapiens) (UniProt P04626). Described as above. The settings on record: 18-24 h, at 10 µM, stronger effect = lower value.
The nature of assay [3]: reduced viability of SK-BR-3 breast cancer cells – cell-based, 24 h, human, pilot screen (AID 572;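 active = viability at or below 10% of carrier control in both of two separate runs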;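 also: compound exposure lasted between 18 and 24 h rather than exactly 24 h; 100% = carrier-treated control wells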). Particulars: SK-BR-3 viability, CellTiter-Glo luminescence, at 10 µM, stronger effect = lower value. Background: In ATP-based viability assays light output follows the ATP content of the culture.
The nature of assay [4]: HUVEC growth inhibition – cell-based, human, primary screen (AID 575;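 active = viability at or below 30% in both replicate assays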;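 also: 100% = median of untreated cell wells with 0.1% DMSO on each plate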). The settings on record: HUVEC proliferation, CellTiter-Glo luminescence, 72 h; at 10 µM; stronger effect = lower value.
Assay [5] can be described thus: H69AR cell proliferation blockers – human, duplicate replicates, primary screen (AID 580;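 active = viability at or under a set limit in both replicates, limit being median viability minus 3 SD, cut at about 48% in these data, passing the limit was not always enough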;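 also: 100% = mean luminescence of untreated wells and 0% = no signal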). Particulars: H69AR lung tumor cells viability, ATP luminescence, 72 h; at 10 µM; stronger effect = lower value.
Assay [6] is described as follows: MRP1 drug-resistance reversers in H69AR cells – cell-based, doxorubicin co-treatment, pilot screen (AID 601). Particulars: CellTiter-Glo, 72 h, at 10 µM; for differential viability (reversal): stronger effect = higher value.
Assay [7] can be described thus: yeast transport mutant growth inhibition pilot in 384-well plates, post-Golgi transport modulator project (AID 636; in the data active = inhibition above about 31%). The settings on record: absorbance 615 nm, about 18 h, stronger effect = higher value.
Assay [8] in a line: growth suppression of yeast trafficking mutant, preliminary HTS, modulators of trafficking downstream of Golgi apparatus project, 1536-format plate, OD 615 nm (AID 637; in the data active = inhibition above about 30%). The settings on record: yeast transport mutant growth, absorbance 615 nm, 18 h; stronger effect = higher value.
Assay [9] in a line: S. cerevisiae growth inhibition in permissive medium (OD615), pilot counter-assay for S. cerevisiae lifespan shortening project, permissive growth control (AID 705;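 active = growth inhibition above 25% in both replicates, a cutoff set 3 SD above the mean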). The settings on record: OD615, 24 h, at 10 µM, stronger effect = higher value.
Assay [10] can be described thus: S. cerevisiae growth inhibition in restrictive medium, OD615, pilot screen, restrictive growth control, yeast lifespan reduction project (AID 706;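 active = growth inhibition above a set limit, 3 SD over mean compound inhibition, in both replicates, cut at about 43% in these data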;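 also: modified DeaD lifespan yeast strain shifted to restrictive glucose medium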). The settings on record: OD615, 48 h, at 10 µM, stronger effect = higher value.
Assay [11] in a line: doxorubicin toxicity protection in MRP-1 cells – H69AR cells, CellTiter-Glo, duplicate, MRP-1 activator project, pilot screen (AID 807;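 active = viability increase at or above a cutoff of the median across tested compounds plus 3 SD, cut at about 8.5% in these data, passing the limit was not always enough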;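 also: compound pretreatment 18-22 h then 72 h combined with doxorubicin; 0% = doxorubicin alone and 100% = vehicle without doxorubicin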). Particulars: H69AR viability with doxorubicin, CellTiter-Glo luminescence; at 10 µM; stronger effect = higher value.
Assay [12] is described as follows: viability of HCT116 without oncogenic beta-catenin – human colon tumor cells, pilot screen (AID 823;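 active = cell viability at or below a set limit in both duplicate runs, the limit being the all-compound median minus 4 SD, cut at about 23% in these data, passing the limit was not always enough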;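 also: 0% = wells killed by 20 µM Hyamine and 100% = untreated DMSO cell wells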). The settings on record: HCT116 beta-catenin knockout viability, CellTiter-Glo, 60 h; at 10 µM; stronger effect = lower value.
A short description of assay [13]: viability of PTEN-null HCT116 cells – cell-based, HCT116 clonal line, CellTiter-Glo, pilot screen (AID 824;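 active = viability at or below 27.92% in each of two runs, the all-compound median minus 4 SD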;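 also: 0% = 20 µM Hyamine control and 100% = vehicle cell control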). The settings on record: HCT116 PTEN-deleted viability, 60 h, at 10 µM, stronger effect = lower value.
The nature of assay [14]: RAM pathway blockade in budding yeast – dse1pr::URA3 reporter, 5-FOA selection, pilot screen (AID 869;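 active = inhibition over a set limit, the all-compound mean plus 3 SD, in both replicate runs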;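 also: 0% = DMSO wells with no growth and 100% = 10 µM 1-NA-PP1 with full growth; RAM network block rescues cells from 5-FOA so hits raise OD615 growth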). The settings on record: S. cerevisiae dse1pr::URA3 5-FOA growth, OD615, 2 d; at 10 µM; stronger effect = higher value; strain carries analog-sensitive mutant Cbk1 kinase.
The nature of assay [15]: RAM signaling pathway blockade in yeast – S. cerevisiae, Pdr1DBD-CYC8 efflux-inhibited sensitized strain, primary screen (AID 1298;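 active = RAM network inhibition above 8.4% in each of two replicates, 3 SD over the compound average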;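 also: 0% = DMSO untreated cells without growth and 100% = 10 µM 1-NA-PP1 full growth; higher means more yeast growth rescued from 5-FOA killing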). The settings on record: S. cerevisiae cbk1-as DSE1-URA3 strain, 5-FOA growth OD615, 2 d; at 50 µM; stronger effect = higher value.
Where [16] appears, read: H69AR cells + 2 uM doxorubicin, measured here: viability with 2 uM doxorubicin, stronger effect = lower value.
The mark [17] stands for this setting: H69AR cells, compound alone cytotoxicity.

Molecules are shown by their SMILES. Inconclusive results are not listed. Calls of active or inactive are those of the source.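 The calls were made as follows, unless noted: active = viability loss from added drug above about 55%, and viability with drug at most 40%, in both replicates (limit read from the data, passing the limit was not always enough); inconclusive = both conditions met in only one replicate; inactive = neither replicate meets both conditions.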

Usually viability stands for a read-out of living cells in per cent, often relative to untreated cells. One may read the inhibition as the relative decrease from the control value, in per cent.

Receptor tyrosine-protein kinase erbB-2 (Homo sapiens), sequence (P04626 whole entry, looked up): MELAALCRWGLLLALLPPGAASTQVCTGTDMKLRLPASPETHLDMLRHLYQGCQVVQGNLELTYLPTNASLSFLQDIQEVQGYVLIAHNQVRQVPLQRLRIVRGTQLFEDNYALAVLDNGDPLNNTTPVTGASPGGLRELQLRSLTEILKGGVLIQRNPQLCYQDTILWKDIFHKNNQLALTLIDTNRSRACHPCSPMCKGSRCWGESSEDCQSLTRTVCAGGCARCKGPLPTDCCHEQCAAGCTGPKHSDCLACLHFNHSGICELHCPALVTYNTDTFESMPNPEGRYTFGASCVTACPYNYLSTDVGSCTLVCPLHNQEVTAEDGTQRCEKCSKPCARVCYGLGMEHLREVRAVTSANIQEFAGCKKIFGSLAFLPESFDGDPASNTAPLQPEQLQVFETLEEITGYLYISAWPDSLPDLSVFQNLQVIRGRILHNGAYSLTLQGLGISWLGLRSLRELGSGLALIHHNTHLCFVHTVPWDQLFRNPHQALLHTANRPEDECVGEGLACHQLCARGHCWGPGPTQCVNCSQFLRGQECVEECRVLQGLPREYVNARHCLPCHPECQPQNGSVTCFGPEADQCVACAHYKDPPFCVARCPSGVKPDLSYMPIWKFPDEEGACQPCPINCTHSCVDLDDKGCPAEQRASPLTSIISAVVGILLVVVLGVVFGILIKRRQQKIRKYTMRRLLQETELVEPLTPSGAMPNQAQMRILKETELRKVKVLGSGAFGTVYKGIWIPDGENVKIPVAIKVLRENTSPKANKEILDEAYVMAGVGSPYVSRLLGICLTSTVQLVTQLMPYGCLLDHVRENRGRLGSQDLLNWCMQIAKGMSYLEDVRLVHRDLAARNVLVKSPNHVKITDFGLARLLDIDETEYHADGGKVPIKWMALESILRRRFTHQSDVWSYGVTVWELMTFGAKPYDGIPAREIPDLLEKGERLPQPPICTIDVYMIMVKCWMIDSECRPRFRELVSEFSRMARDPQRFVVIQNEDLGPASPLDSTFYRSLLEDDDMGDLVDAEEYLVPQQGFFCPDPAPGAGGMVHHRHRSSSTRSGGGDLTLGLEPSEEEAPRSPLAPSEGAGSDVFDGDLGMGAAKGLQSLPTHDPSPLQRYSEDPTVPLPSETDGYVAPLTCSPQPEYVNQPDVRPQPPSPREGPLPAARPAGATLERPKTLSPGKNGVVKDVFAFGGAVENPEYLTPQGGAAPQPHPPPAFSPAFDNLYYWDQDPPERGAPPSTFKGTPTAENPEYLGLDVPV

Turning to `CC1(C)Oc2ccc3ccc(=O)oc3c2C(N2CCCCC2)C1O` (stereo not drawn), the viability was 103% in assay [1]; 103% (inactive) in [3]; 89.6% (inactive) in assay [4]; 92.6% (inactive) in assay [5]; 85.3% in [6] (setting [16]); 92.6% in assay [6] (setting [17]). Moreover, the viability in assay [12] was 101% (inactive); in [13], 98.2% (inactive). In addition, the Her2 level in [2] is 94% (inactive). In assay [6] (H69AR cells + 2 uM doxorubicin), the differential viability (reversal) was 7.25% (inactive). The inhibition in [7] was -0.52% (inactive); in assay [8] it was -4.33% (inactive); in assay [14], 1.49% (inactive). Further, the growth inhibition was -4.78% (inactive) in assay [9] and -7.54% (inactive) in assay [10]. Further, the viability increase in [11] was -2.43% (inactive). The RAM network inhibition in [15] is 2.29% (inactive).
With `CC(=O)NCc1nc2ccccc2n1C(C)C`, the viability is 104% in assay [1]; 104% (inactive) in [3]; 84.2% (inactive) in assay [4]; 92.3% (inactive) in assay [5]; 82.3% in assay [6] (setting [16]); 92.3% in assay [6] (setting [17]). For the same compound, the viability in [12] is 105% (inactive); in assay [13], 95.5% (inactive). The Her2 level in assay [2] was 108% (inactive). Besides, the differential viability (reversal) in [6] (H69AR cells + 2 uM doxorubicin) is 10% (inactive). For the same compound, the inhibition is -4.93% (inactive) in [7], -4.83% (inactive) in [8] and 0.84% (inactive) in [14]. The growth inhibition in assay [9] is -13.7% (inactive); in assay [10] it was -29.9% (inactive). Further, the viability increase in assay [11] was -0.81% (inactive). In addition, the RAM network inhibition in [15] is 3.6% (inactive).
In the case of `O=C(NCCC1=CCCCC1)C1CCN(S(=O)(=O)c2cccc3cccnc23)CC1`, the viability in assay [1] was 104%; in assay [3], 104% (inactive); in assay [4], 89% (inactive); in assay [5], 97% (inactive); in [6] (setting [16]) it was 98.2%; in [6] (setting [17]), 97%. The viability in assay [12] was 93.3% (inactive); in assay [13], 91.6% (inactive). Moreover, the Her2 level in [2] is 96% (inactive). The differential viability (reversal) in assay [6] (H69AR cells + 2 uM doxorubicin) is -1.27% (inactive). Moreover, the inhibition in [7] is -2.27% (inactive); in [8] it was -0.82% (inactive); in [14] it was 0.885% (inactive). Also, the growth inhibition was 6.61% (inactive) in assay [9] and -0.115% (inactive) in assay [10]. Also, the viability increase in [11] is 4.13% (inactive). The RAM network inhibition in [15] is 1.51% (inactive).
In the case of `O=C1CN(c2nc3ccccc3n3cnnc23)CC(=O)N1CCc1ccccc1`, the viability in assay [1] was 91.5%; in [3] it was 91.5% (inactive); in [4], 104% (inactive); in assay [5] it was 102% (inactive); in assay [6] (setting [16]) it was 90.2%; in assay [6] (setting [17]) it was 102%. For the same compound, the viability in [12] was 102% (inactive); in [13] it was 95.9% (inactive). The Her2 level in assay [2] is 100% (inactive). Moreover, the differential viability (reversal) in assay [6] (H69AR cells + 2 uM doxorubicin) was 12% (inactive). For the same compound, the inhibition in assay [7] was -0.38% (inactive); in assay [8], -1.17% (inactive); in assay [14] it was 3.38% (inactive). The growth inhibition is -6.92% (inactive) in assay [9] and -3.06% (inactive) in assay [10]. Further, in assay [11], the viability increase was 0.25% (inactive). The RAM network inhibition in assay [15] was 5.88% (inactive).
For the compound `Cc1cccc(N2CCN(C(=O)Cn3nc(Cc4ccncc4)c4ccccc4c3=O)CC2)c1C`, the viability in assay [1] was 83%; in [3], 83% (inactive); in assay [4], 83.9% (inactive); in assay [5], 75.9% (inactive); in assay [6] (setting [16]), 83.5%; in [6] (setting [17]), 75.9%. The viability in assay [12] was 70.7% (inactive); in [13], 76% (inactive). Further, the Her2 level in [2] is 82% (inactive). The differential viability (reversal) in assay [6] (H69AR cells + 2 uM doxorubicin) is -7.61% (inactive). Moreover, the inhibition is -5.6% (inactive) in assay [7], 1.5% (inactive) in [8] and 0.445% (inactive) in assay [14]. For the same compound, the growth inhibition in assay [9] was 1.35% (inactive); in assay [10], 6.96% (inactive). The viability increase in [11] is 1.06% (inactive). Further, the RAM network inhibition in [15] is 3.21% (inactive).
As for `CCOC(=O)c1oc2c(CN3CCN(C)CC3)c(O)ccc2c(=O)c1-c1ccccc1OC`, the viability in assay [1] is 94%; in [3] it was 94% (inactive); in assay [4] it was 99.5% (inactive); in [5] it was 93.1% (inactive); in [6] (setting [16]), 93.3%; in assay [6] (setting [17]), 93.1%. Besides, the viability is 103% (inactive) in assay [12] and 94% (inactive) in assay [13]. Besides, the Her2 level in assay [2] is 110% (inactive). Besides, the differential viability (reversal) in assay [6] (H69AR cells + 2 uM doxorubicin) was -0.225% (inactive). Moreover, the inhibition is 0% (inactive) in assay [7], 0.5% (inactive) in assay [8] and 3.98% (inactive) in assay [14]. In addition, the growth inhibition was -13% (inactive) in assay [9] and -15.5% (inactive) in assay [10]. Also, the viability increase in assay [11] was -1.3% (inactive). The RAM network inhibition in [15] was 1.2% (inactive).
As to `Cc1ccc(S(=O)(=O)N2CCC(C(=O)N3CCN(Cc4ccccc4)CC3)CC2)cc1`, the viability in [1] is 99%; in assay [3], 99% (inactive); in assay [4] it was 100% (inactive); in assay [5], 85.3% (inactive); in [6] (setting [16]), 101%; in [6] (setting [17]), 85.3%. The viability in assay [12] is 90.5% (inactive); in [13] it was 92.6% (inactive). Besides, the Her2 level in assay [2] is 91% (inactive). Also, the differential viability (reversal) in assay [6] (H69AR cells + 2 uM doxorubicin) was -15.4% (inactive). The inhibition in [7] was -1.73% (inactive); in assay [8] it was -0.33% (inactive); in assay [14] it was 2.2% (inactive). For the same compound, the growth inhibition in assay [9] was -8.33% (inactive); in assay [10], 0.335% (inactive). For the same compound, in [11], the viability increase is 1.01% (inactive). Also, in [15], the RAM network inhibition is 4.44% (inactive).
Take `Cc1[nH]c2ccccc2c(=O)c1CN1CCCCC1`: the viability in [1] was 99%; in assay [3], 99% (inactive); in assay [4], 101% (inactive); in [5] it was 90.5% (inactive); in assay [6] (setting [16]), 91.1%; in assay [6] (setting [17]), 90.5%. The viability is 97.3% (inactive) in [12] and 105% (inactive) in [13]. Besides, in [2], the Her2 level was 103% (inactive). For the same compound, the differential viability (reversal) in assay [6] (H69AR cells + 2 uM doxorubicin) is -0.56% (inactive). Further, the inhibition in [7] is -4.29% (inactive); in assay [8] it was -3.67% (inactive); in [14], 0.515% (inactive). The growth inhibition in assay [9] is -17.1% (inactive); in assay [10], -15.9% (inactive). The viability increase in [11] is -0.38% (inactive). In assay [15], the RAM network inhibition was -0.21% (inactive).
For `Cc1cc(=O)oc2c1c(C)nn2-c1ccc(C(=O)OC(C)C)cc1`, the viability in assay [1] was 83.5%; in assay [3], 83.5% (inactive); in [4], 99% (inactive); in [5], 96.9% (inactive); in assay [6] (setting [16]) it was 94.5%; in [6] (setting [17]) it was 96.9%. Besides, the viability was 97.3% (inactive) in [12] and 87.4% (inactive) in [13]. Besides, in assay [2], the Her2 level was 83.5% (inactive). Further, in [6] (H69AR cells + 2 uM doxorubicin), the differential viability (reversal) is 2.41% (inactive). Moreover, the inhibition in [7] was -0.13% (inactive); in [8], 1.15% (inactive); in assay [14], 0.78% (inactive). In addition, the growth inhibition in assay [9] was -4.51% (inactive); in assay [10] it was 3.34% (inactive). Further, the viability increase in assay [11] is -3.1% (inactive). Besides, in [15], the RAM network inhibition was 1.04% (inactive).

The values above are taken from PubChem BioAssay.
